For seven molecules, outcome and AC50 results are on record in PubChem BioAssay (EPA / NIEHS).

The nature of experiment [1]: ATG_CRE_CIS: Attagene CIS-FACTORIAL HepG2 Assay for human cAMP Responsive Element (CRE) binding protein 3 (AID 2282926). Conditions: HepG2 CRE cis-reporter, Attagene multiplexed mRNA; actives raise or lower the signal. In a few lines:
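Induced reporter mRNA from a CRE cis element, measured in HepG2 among many multiplexed units at 24 h. Detection used RT-PCR plus capillary electrophoresis of fluorescent fragments; DMSO served as negative control.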

In experiment [2] the target is CCAAT/enhancer-binding protein beta (Homo sapiens) (UniProt P17676). In words: ATG_C_EBP_CIS: Attagene CIS-FACTORIAL HepG2 Assay for human CCAAT/Enhancer Binding Protein (C/EBP) beta (AID 2282927). Particulars: HepG2 Attagene cis-factorial transcription factor reporter; actives raise or lower the signal. In a few lines:
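Following a 24 h incubation with test chemical, transfected HepG2 cells yielded RNA whose reporter transcripts were quantified by RT-PCR and fluorescent capillary electrophoresis, with DMSO serving as baseline for bidirectional fitting.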

Experiment [3] can be described thus: ATG_CMV_CIS: Attagene CIS-FACTORIAL HepG2 Assay for human CMV (Internal Marker) (AID 2282928).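 Further: endpoint acts as a background internal control marker rather than a target.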 Conditions: HepG2 CMV promoter reporter, transcription factor profiling; actives raise or lower the signal. The method, boiled down: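 24 h chemical treatment, HepG2 with transient multi-reporter transfection; RNA → oligo(dT) RT → PCR → 6-FAM extension → HpaI digest → CE fluorescence. Bidirectional fit, DMSO negative control.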

Experiment [4] can be described thus: ATG_DR4_LXR_CIS: Attagene CIS-FACTORIAL HepG2 Assay for human Liver X Receptor (LXR), DR4 submotif (AID 2282929). Conditions: HepG2 Attagene DR4 cis-reporter, mRNA transcription; actives raise or lower the signal. The method, boiled down:
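HepG2, transient MRTU transfection, cis-element (DR4) promoter; 24 h compound exposure; total RNA → oligo(dT) RT → PCR → 6-FAM primer extension → HpaI cut → CE. Gain/loss vs DMSO, bidirectional fit.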

The target of experiment [5] is Aryl hydrocarbon receptor (Homo sapiens) (UniProt P35869). In words: ATG_Ahr_CIS: Attagene CIS-FACTORIAL HepG2 Assay for human Aryl Hydrocarbon Receptor (Ahr) (AID 2282930). Particulars: HepG2 AhR cis-factorial reporter transcription; actives raise or lower the signal. The method, boiled down: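 Values derive from bidirectional fitting against DMSO negative control. Underlying signal: cis-element reporter mRNA in transiently transfected HepG2, harvested 24 h post-dose and measured by RT-PCR plus capillary electrophoresis.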
Chain of Aryl hydrocarbon receptor (Homo sapiens) (P35869 whole entry, looked up): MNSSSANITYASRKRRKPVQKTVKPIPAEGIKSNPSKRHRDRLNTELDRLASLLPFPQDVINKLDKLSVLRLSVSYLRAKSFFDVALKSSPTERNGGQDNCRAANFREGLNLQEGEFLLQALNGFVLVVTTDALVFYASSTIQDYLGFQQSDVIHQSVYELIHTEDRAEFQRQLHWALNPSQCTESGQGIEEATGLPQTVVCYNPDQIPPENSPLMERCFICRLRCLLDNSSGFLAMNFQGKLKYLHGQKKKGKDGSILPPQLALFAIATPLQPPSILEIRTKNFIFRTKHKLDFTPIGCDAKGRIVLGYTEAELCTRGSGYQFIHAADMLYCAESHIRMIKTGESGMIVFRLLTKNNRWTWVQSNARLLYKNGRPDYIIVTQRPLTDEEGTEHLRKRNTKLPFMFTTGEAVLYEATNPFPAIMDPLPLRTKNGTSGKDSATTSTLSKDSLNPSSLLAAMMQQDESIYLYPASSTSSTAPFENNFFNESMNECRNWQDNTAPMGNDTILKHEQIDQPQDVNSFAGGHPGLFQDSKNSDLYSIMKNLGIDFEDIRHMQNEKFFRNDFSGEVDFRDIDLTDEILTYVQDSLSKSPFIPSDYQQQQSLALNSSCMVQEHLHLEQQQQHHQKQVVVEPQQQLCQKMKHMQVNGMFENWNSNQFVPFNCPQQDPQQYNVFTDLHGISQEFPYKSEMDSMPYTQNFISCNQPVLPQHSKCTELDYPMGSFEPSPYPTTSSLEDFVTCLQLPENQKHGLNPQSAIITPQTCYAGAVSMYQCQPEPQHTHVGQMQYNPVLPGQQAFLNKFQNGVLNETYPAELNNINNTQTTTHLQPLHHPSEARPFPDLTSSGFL

The nature of experiment [6]: ATG_AP_1_CIS: Attagene CIS-FACTORIAL HepG2 Assay for human Activator Protein 1 (AP-1) (AID 2282931). Particulars: HepG2 Attagene cis-factorial AP-1 reporter mRNA; actives raise or lower the signal. The method, boiled down:
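Transient MRTU transfection of HepG2 → 24 h chemical treatment → RNA isolation, RT-PCR, 6-FAM labelling, HpaI digest → capillary electrophoresis. Fit: bidirectional, DMSO negative control.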

Experiment [7] can be described thus: ATG_BRE_CIS: Attagene CIS-FACTORIAL HepG2 Assay for human Bone Morphogenetic Protein (BMP) Response Element (BRE) (AID 2282933). Particulars: HepG2 BMP response element reporter, Attagene transcription factor profiling; actives raise or lower the signal. The method, boiled down:
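HepG2 cells transiently transfected with multiplexed cis-element reporter units were dosed with chemical for 24 h. Reporter mRNA was measured by RT-PCR with fluorescent labelling, HpaI digestion and capillary electrophoresis; bidirectional fitting relative to DMSO.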

Experiment [8] concerns the target Retinoic acid receptor alpha (Homo sapiens) (UniProt P10276). Kind of experiment: ATG_DR5_RAR_CIS: Attagene CIS-FACTORIAL HepG2 Assay for human Retinoic Acid Receptor Alpha (RARE), DR5 submotif (AID 2282934). Particulars: HepG2 Attagene cis-factorial RARE DR5 reporter, mRNA; actives raise or lower the signal. In a few lines: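 Endpoint fitted in both directions relative to DMSO as negative control. It reflects DR5 cis-element reporter mRNA induction in transiently transfected HepG2 cells, measured 24 h after dosing through RT-PCR and fluorescent capillary electrophoresis.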

Experiment [9] addresses Transcription factor E2F1 (Homo sapiens) (UniProt Q01094). Kind of experiment: ATG_E2F_CIS: Attagene CIS-FACTORIAL HepG2 Assay for human E2F Transcription Factor 1 (AID 2282935). Conditions: HepG2 Attagene cis-reporter, E2F reporter RNA transcripts; actives raise or lower the signal. The method, boiled down: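 In this cis-factorial format, endogenous factor activity drives transfected reporters in HepG2; transcripts collected at 24 h are quantified by fluorescence after RT-PCR and capillary separation.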

A short description of experiment [10]: ATG_E_Box_CIS: Attagene CIS-FACTORIAL HepG2 Assay for human Enhancer Box (E-box) (AID 2282936). Conditions: HepG2 E-box cis-reporter transcription, actives raise or lower the signal. In a few lines: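 Measured 24 h post-dosing in HepG2 cells transfected with multiple cis-regulated reporter units, signal being reporter mRNA induction detected by fluorescent RT-PCR with capillary electrophoresis; gain or loss fitted against DMSO.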

The nature of experiment [11]: ATG_M_61_CIS: Attagene CIS-FACTORIAL HepG2 Assay for M61 Transcription Factor (Internal Marker) (AID 2282937). Conditions: HepG2 Attagene CIS-FACTORIAL M61 internal marker reporter; actives raise or lower the signal. In a few lines: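 Human liver HepG2, transient MRTU transfection (cis promoter elements), 24 h compound. Total RNA → oligo(dT) RT → PCR → FAM label → HpaI → CE. Internal background marker; bidirectional fitting, DMSO = baseline.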

Experiment [12] in a line: ATG_EGR_CIS: Attagene CIS-FACTORIAL HepG2 Assay for human Early Growth Response 1 (EGR1) (AID 2282938). Conditions: HepG2 Attagene CIS-FACTORIAL EGR reporter mRNA; actives raise or lower the signal. In a few lines:
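Transient transfection of human HepG2 with multiple cis-regulated reporter units, chemical exposure 24 h, total RNA isolated. Reverse transcription, PCR, fluorescent labelling and capillary electrophoresis quantify reporter transcripts; activity fitted bidirectionally against DMSO.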

The nature of experiment [13]: ATG_M_19_CIS: Attagene CIS-FACTORIAL HepG2 Assay for M19 Transcription Factor (Internal Marker) (AID 2282939). Conditions: HepG2 Attagene CIS-FACTORIAL M19 internal marker reporter; actives raise or lower the signal. In a few lines:
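HepG2 cells transiently transfected with cis-regulated multiple reporter transcription units were dosed for 24 h; reporter mRNA was quantified by RT-PCR, 6-FAM primer-extension labelling, HpaI digestion and capillary electrophoresis, with bidirectional fitting against DMSO baseline.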

Experiment [14] can be described thus: ATG_Ets_CIS: Attagene CIS-FACTORIAL HepG2 Assay for human Erythroblast Transformation Specific (ETS) (AID 2282941). Conditions: HepG2 ETS cis-reporter transcription, actives raise or lower the signal. The method, boiled down:
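Cis-regulated reporter mRNA induction in HepG2 (transient transfection), 24 h exposure, RT-PCR plus capillary electrophoresis detection; DMSO serves as negative control and baseline.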

Experiment [15] deals with Hepatocyte nuclear factor 3-beta (Homo sapiens) (UniProt Q9Y261). In words: ATG_FoxA2_CIS: Attagene CIS-FACTORIAL HepG2 Assay for human Forkhead box A2 (FOXA2) (AID 2282942). Conditions: HepG2 cis-reporter transcription factor activity, 24 h; actives raise or lower the signal. In a few lines: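 Transient MRTU transfection of HepG2 liver cells; 24 h treatment; total RNA → oligo(dT) RT → PCR → FAM primer extension → HpaI cut → CE. Bidirectional fit vs DMSO.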
Chain of Hepatocyte nuclear factor 3-beta (Homo sapiens) (Q9Y261 whole entry, looked up): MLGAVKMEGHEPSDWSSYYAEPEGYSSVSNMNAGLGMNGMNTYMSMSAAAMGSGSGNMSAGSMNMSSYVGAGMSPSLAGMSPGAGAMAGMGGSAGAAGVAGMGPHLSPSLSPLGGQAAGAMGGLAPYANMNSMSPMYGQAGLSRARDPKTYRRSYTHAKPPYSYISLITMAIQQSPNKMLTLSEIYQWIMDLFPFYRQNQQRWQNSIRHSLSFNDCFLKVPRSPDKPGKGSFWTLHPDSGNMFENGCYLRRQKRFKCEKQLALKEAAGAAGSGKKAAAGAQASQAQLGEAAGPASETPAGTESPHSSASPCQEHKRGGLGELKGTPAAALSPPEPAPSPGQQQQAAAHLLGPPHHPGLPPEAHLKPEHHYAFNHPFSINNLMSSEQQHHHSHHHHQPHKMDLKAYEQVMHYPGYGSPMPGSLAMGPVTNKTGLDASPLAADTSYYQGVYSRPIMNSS

The nature of experiment [16]: ATG_FoxO_CIS: Attagene CIS-FACTORIAL HepG2 Assay for human Forkhead box O (FoxO) (AID 2282943). Particulars: HepG2 Attagene cis-reporter, FoxO element, mRNA; actives raise or lower the signal. The method, boiled down:
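Values reflect reporter mRNA induction or loss in HepG2 cells 24 h post-dosing, fitted bidirectionally with DMSO as negative control and baseline. Detection used RT-PCR and fluorescence capillary electrophoresis.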

The nature of experiment [17]: ATG_GATA_CIS: Attagene CIS-FACTORIAL HepG2 Assay for human GATA Binding Protein (AID 2282944). Particulars: HepG2 GATA cis-element reporter, Attagene multiplex mRNA; actives raise or lower the signal. In a few lines: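 HepG2 cells transiently transfected with multiplexed cis-element reporter units reflecting endogenous transcription factor activity; reporter mRNA measured after 24 h dosing by RT-PCR, 6-FAM labeling, HpaI digestion and capillary electrophoresis. Bidirectional fitting versus DMSO baseline.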

The target in experiment [18] is Bile acid receptor (Homo sapiens) (UniProt Q96RI1). Kind of experiment: ATG_IR1_CIS: Attagene CIS-FACTORIAL HepG2 Assay for human Nuclear Receptor Subfamily 1 Group H Member 4 (NR1H4), IR1 submotif (AID 2282946). Conditions: IR1 reporter transcription, actives raise or lower the signal. In a few lines: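 Readout: reporter transcript levels by RT-PCR with fluorescent capillary electrophoresis, from HepG2 cells transiently transfected with multiplexed cis-regulated reporters and dosed 24 h. Gain- or loss-of-signal fitted versus DMSO negative control.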
Chain of Bile acid receptor (Homo sapiens) (Q96RI1 whole entry, looked up): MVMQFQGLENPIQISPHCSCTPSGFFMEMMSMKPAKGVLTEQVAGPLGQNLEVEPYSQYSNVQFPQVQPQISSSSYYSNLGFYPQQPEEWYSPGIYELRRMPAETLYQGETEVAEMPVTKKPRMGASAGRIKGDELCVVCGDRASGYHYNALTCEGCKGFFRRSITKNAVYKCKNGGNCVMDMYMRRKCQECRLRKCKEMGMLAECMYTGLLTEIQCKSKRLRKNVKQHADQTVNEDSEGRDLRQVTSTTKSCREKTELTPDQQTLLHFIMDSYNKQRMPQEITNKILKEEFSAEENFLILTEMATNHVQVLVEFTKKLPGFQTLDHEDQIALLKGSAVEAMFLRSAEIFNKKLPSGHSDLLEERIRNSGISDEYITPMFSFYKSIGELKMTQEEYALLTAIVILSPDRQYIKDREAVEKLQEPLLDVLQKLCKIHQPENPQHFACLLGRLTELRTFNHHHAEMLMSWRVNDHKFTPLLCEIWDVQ

Experiment [19] is described as follows: ATG_GLI_CIS: Attagene CIS-FACTORIAL HepG2 Assay for human Zinc Finger Protein GLI1 (AID 2282945). Particulars: HepG2, Attagene cis-factorial reporter mRNA, GLI element; actives raise or lower the signal. The method, boiled down:
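HepG2 cells transiently transfected with cis-promoter multiplexed reporter units report endogenous transcription factor activity. After 24 h chemical exposure, reporter mRNA was quantified by RT-PCR, 6-FAM labelling, HpaI digestion and capillary electrophoresis, with bidirectional fitting against DMSO.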

Experiment [20] in a line: ATG_AP_2_CIS: Attagene CIS-FACTORIAL HepG2 Assay for human Activator Protein 2 (AP-2) (AID 2282932). Particulars: HepG2 AP-2 cis-reporter, Attagene transcription factor profiling; actives raise or lower the signal. In a few lines: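 Assay in transfected HepG2 with promoter-regulated reporters, 24 h incubation after dosing. Signal is reporter mRNA fluorescence (RT-PCR, capillary electrophoresis), analysed for both increases and decreases relative to DMSO controls.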

Activity calls are given as the source filed them. How the source made its calls: active means hit-call score of the fitted dose curve at least 0.9, where 1 is the maximum; inactive means score below 0.9.

Chain of Retinoic acid receptor alpha (Homo sapiens) (P10276 whole entry, looked up): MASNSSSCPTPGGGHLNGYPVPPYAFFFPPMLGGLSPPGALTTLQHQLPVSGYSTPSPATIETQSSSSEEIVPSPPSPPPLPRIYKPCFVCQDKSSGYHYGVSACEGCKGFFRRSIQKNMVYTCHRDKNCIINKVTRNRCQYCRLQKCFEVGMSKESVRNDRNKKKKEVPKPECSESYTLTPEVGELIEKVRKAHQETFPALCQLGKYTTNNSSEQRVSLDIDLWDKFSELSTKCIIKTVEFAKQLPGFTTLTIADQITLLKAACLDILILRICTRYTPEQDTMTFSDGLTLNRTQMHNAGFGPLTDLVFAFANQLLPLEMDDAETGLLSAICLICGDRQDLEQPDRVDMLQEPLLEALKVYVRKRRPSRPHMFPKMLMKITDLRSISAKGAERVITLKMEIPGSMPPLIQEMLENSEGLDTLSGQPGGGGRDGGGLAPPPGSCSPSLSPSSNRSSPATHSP
Chain of CCAAT/enhancer-binding protein beta (Homo sapiens) (P17676 whole entry, looked up): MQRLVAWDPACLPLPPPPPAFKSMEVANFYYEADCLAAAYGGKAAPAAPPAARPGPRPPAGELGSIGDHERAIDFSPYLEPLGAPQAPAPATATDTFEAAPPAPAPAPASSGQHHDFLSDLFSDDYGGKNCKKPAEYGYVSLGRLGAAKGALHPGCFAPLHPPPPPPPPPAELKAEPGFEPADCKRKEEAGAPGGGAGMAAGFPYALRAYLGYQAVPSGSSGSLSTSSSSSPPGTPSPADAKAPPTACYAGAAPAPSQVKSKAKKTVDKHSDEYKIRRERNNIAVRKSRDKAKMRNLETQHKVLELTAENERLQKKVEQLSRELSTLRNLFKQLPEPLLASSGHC
Chain of Transcription factor E2F1 (Homo sapiens) (Q01094 whole entry, looked up): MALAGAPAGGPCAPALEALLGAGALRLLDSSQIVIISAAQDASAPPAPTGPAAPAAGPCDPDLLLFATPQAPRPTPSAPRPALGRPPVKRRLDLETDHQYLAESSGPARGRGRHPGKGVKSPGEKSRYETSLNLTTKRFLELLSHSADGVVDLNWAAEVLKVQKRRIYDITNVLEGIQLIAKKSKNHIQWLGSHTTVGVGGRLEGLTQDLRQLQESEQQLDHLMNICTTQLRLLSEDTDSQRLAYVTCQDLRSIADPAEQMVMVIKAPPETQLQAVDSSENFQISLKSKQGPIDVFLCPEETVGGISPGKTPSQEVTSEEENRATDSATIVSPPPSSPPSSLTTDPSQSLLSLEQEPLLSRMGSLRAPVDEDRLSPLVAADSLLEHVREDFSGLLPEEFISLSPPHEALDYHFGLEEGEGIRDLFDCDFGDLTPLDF

In the case of `COc1ccc(CCN2CCC(Nc3nc4ccccc4n3Cc3ccc(F)cc3)CC2)cc1`, the result in experiment [1], in [2], in experiment [3], in experiment [4], in experiment [5] and in experiment [6] was inactive. In addition, the result in experiment [7], in experiment [8], in experiment [9], in [10], in [11] and in experiment [12] was inactive. Also, the result in experiment [13], in experiment [14], in experiment [15], in experiment [16], in experiment [17] and in [18] was inactive.

On to `COC(=O)c1ccc(OC)cc1`, for which the outcome in experiment [1], in experiment [2], in experiment [3], in experiment [4], in experiment [5] and in [6] was inactive. For the same molecule, the call in experiment [7], in experiment [8], in [9], in experiment [11], in [12] and in experiment [13] was inactive. Besides, the molecule was called inactive in experiment [14], in [15], in experiment [16], in experiment [17], in [19] and in experiment [18].

As to `C=CC(=O)OCCC#N`, the outcome in [1], in [2], in experiment [6], in experiment [8], in experiment [9] and in [10] was inactive. The outcome in experiment [13], in experiment [15] and in experiment [17] was inactive. Also, the AC50 was 100 µM (active) in experiment [3]; 40.5 µM (active) in [4]; 21.6 µM (active) in [20]; 26.7 µM (active) in experiment [7]; 82.6 µM (active) in [12]; 35.9 µM (active) in [14]. Besides, the AC50 is 100 µM (active) in experiment [16], 145 µM (active) in [19] and 58.1 µM (active) in experiment [18].

On to `Nc1ccc2c(O)cc(S(=O)(=O)O)cc2c1`, for which the call in experiment [1], in experiment [2], in [3], in [4], in [6] and in experiment [7] was inactive. Besides, the molecule was called inactive in experiment [8], in experiment [9], in [10], in experiment [11], in experiment [12] and in experiment [13]. In addition, the molecule was classed as inactive in [14], in experiment [16], in experiment [17] and in experiment [19]. For the same molecule, the AC50 in experiment [5] was 25.9 µM (active).

Regarding `Clc1ccc(C(c2ccccc2Cl)C(Cl)Cl)cc1` (configuration not stated), the molecule was called inactive in experiment [1], in experiment [2], in experiment [20], in experiment [7], in experiment [8] and in [9]. Also, the outcome in [10], in experiment [11], in experiment [12], in experiment [15] and in experiment [17] was inactive. Besides, the AC50 in [3] was 100 µM (active); in [4], 25.2 µM (active); in [6] it was 100 µM (active); in experiment [13], 100 µM (active); in experiment [16], 69.8 µM (active); in [19], 53.7 µM (active). For the same molecule, in experiment [18], the AC50 was 43.8 µM (active).

For `Cc1cc(CCC(=O)OCCOCCOCCOC(=O)CCc2cc(C)c(O)c(C(C)(C)C)c2)cc(C(C)(C)C)c1O`, the result in experiment [1], in experiment [2], in experiment [3], in [4], in [5] and in experiment [6] was inactive. Besides, the result in experiment [7], in experiment [8], in experiment [9], in experiment [10], in [11] and in experiment [12] was inactive. Further, the outcome in [13], in experiment [14], in experiment [15], in [16], in experiment [17] and in experiment [19] was inactive. Further, in [18], the call was inactive.

In the case of `CCCCCCCCCC(C)C=O` (configuration not stated), the molecule was called inactive in [1], in experiment [2], in [3], in [4], in experiment [5] and in experiment [6]. The result in [7], in experiment [8], in [10], in [11], in [13] and in experiment [15] was inactive. The result in experiment [16] and in experiment [18] was inactive.
